Compound activity deposited in PubChem BioAssay by National Center for Advancing Translational Sciences (NCATS).
Shown are actives, neighbours in structure and some others; about 13% of the full set was active somewhere.
Cycloheximide cs – affects cycloheximide protein synthesis inhibition readout, counter-screen | max response, % | cell reporter, cycloheximide protein synthesis inhibition counterscreen | 300,000 compounds, 12% hits; in the data active = max response mostly above about 13%, no sharp cut-off; inactive = mostly below about 14%; note: read at 38.3 µM for the half of the compounds with a filed dose; 0% is about no effect
Marburg entry inh – blocks Marburg virus binding to or entry into cells. Marburg virus pseudotyped entry inhibition, cell reporter. 300,000 compounds, 1.8% hits. Potency, µM (top dose mostly 37.8 µM), inactives show at the highest dose activity change, negative = inhibition, usual class: inhibitors. AID 540276; calls by dose curve; tested in HEK293 cells; note: potency is the fitted concentration of half-maximal effect; % is set by controls: 0 for no effect and ±100 for the full control effect
LASV entry inh – Lassa virus entry inhibition; Lassa virus pseudotype entry inhibition, cell reporter; Potency, µM (series often up to 37.9 µM), without a hit: at the highest dose activity change, negative = inhibition, actives largely listed as inhibitors; 300,000 compounds, 1.2% hits; AID 540256; calls by dose curve; tested in HEK293 cells; note: potency is the fitted concentration of half-maximal effect; % is set by controls: 0 for no effect and ±100 for the full control effect; nearly all actives have a fitted effect of over 50% in size
FMDV antiviral – antivirals against foot and mouth disease virus; FMDV antiviral cell-based qHTS; Potency, µM (top dose mostly 57.9 µM), inactives show top-dose activity change, negative = inhibition, hits mostly inhibitors; 410,000 compounds, 1.2% hits; AID 1159524; calls by dose curve; tested in HEK293T cells; note: read-out not given here; potency is the fitted concentration of half-maximal effect; % is set by controls: 0 for no effect and ±100 for the full control effect; nearly all actives have a fitted effect of over 45% in size
HCV inhibitor – blocks hepatitis C virus; Huh7.5.1 HCVcc-Cre infection, luciferase reporter, 44 h; Potency, µM (titrated, usually from 41.8 µM), for the others: at the top dose activity change, negative = inhibition, usual class: inhibitors; 340,000 compounds, 3.4% hits; AID 651820; active = well fitted inhibition curve with a large enough effect; inconclusive = small, poorly fitted or top-dose-only effect, or another doubt; inactive = no such curve, though single readings can be large or run the other way; note: potency is the fitted concentration of half-maximal effect; % is set by controls: 0 for no effect and ±100 for the full control effect
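Whole-lifecycle infectious HCVcc-Cre system; cells 1,000/well, compound then virus (~0.5 moi) added 4 h after plating, 44 h culture. Luciferase read 15 sec following 15 min substrate incubation, room temp.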
Shiga toxin inh – Shiga toxin inhibition; AID 2315; Vero cells, Shiga toxin protein synthesis inhibition reporter; inhibition, % at 38.7 µM; 290,000 compounds, 9.2% hits; in the data active = inhibition mostly above about 28%, no sharp cut-off; inactive = mostly below about 43%; note: 0% is about no effect
* marks the source's active call; other numbers are inactive results; ? = inconclusive; / = not tested or not shown; ! = not active in a repeat; [ ] = remark or other dose.

SMILES	Cycloheximide cs	Marburg entry inh	LASV entry inh	FMDV antiviral	HCV inhibitor	Shiga toxin inh
CCOc1cccc2cc(-c3csc(NC(=O)CCC(=O)N4CCC(C)CC4)n3)c(=O)oc12	-1	-1%	?	4%	9%	21
C/C(=N\Nc1ccc(Cl)c(C(=O)O)c1)c1ccc[nH]1	51*	-4%[46.1 µM]	11%[46.1 µM]	10%	7%	157*
Cc1nonc1CN(C)C(=O)CC1C(=O)NCCN1Cc1ccc(F)c(F)c1 (stereo unspecified)	-1	-3%[46.1 µM]	11%[46.1 µM]	2%	-4%	-13
Cc1ccc(NC(=O)CCN2CCC(C)CC2)cc1	-3	?	28%[46.1 µM]	20%	-3%	-6
COc1ccccc1NC(=O)Cc1coc2cc(C)ccc12	24*	7%	4%	33%	-5%	24
COc1ccc(OC)c(N=c2ssnc2Cl)c1	-2	11%	-3%	-1%	-20%	-4
O=C(c1cnc2sccn2c1=O)N1CCc2ccccc2C1	21	10%	?	29%	20%	23
CN(C)C/C=C(/c1ccc(Br)cc1)c1cccnc1	/	7.1µM*	-23%	-10%	?	/
CC(C)C(=O)Nc1ccc(NC(=O)c2cccc(F)c2)cn1	22*	2%[46.1 µM]	7%	48%	-3%	76*
Nc1nc(Nc2ccccc2F)sc1C(=O)c1ccccc1	50*	/	/	42%	?	57*
Nn1c(SCC(=O)Nc2ccc(S(N)(=O)=O)cc2)nnc1C(F)(F)F	0	/	/	-3%	7%	-3
Cc1cnc(NC(=O)c2ccc3c(c2)C(=O)N(Cc2ccco2)C3=O)s1	13*	2%	13%	3%	21%	3
CN1C(=O)c2c(sc3c2CC(C)(C)SC3)N2CCN=C12	-4	-10%	-6%	?	11µM*	-19
Cc1oc(-c2ccc(Cl)cc2)nc1CN1CCCC(C(=O)NCc2cccnc2)C1 (stereo unspecified)	3	-24%	-25%	?	1µM*	-6
C/C(CC(=O)Nc1ccc2ccccc2c1)=N\NC(=O)c1ccc(O)c(O)c1	38*	-20%[46.1 µM]	?	11%	-4%	86*
Cc1ccc(-c2cc(C(=O)Nc3nccs3)c3ccccc3n2)c(C)c1	9	?	?	?	10µM*	3
CC(C)(C)c1csc(NC(=O)c2ccc(Cl)s2)n1	63*	?	?	-40%	8.9µM*	103*
C#CC(C)OC(=O)Nc1cccc(Cl)c1 (stereo unspecified)	32*	/	/	/	/	41*
CCOc1cc(Br)c(CN2C(=O)NC3(CCCCCC3)C2=O)cc1OCC	11	11µM*	/	?	10%	17
CCc1ccc2nc(SCC(=O)N3CC(=O)Nc4ccccc43)c(C#N)cc2c1	-2	?	-3%	-15%	4.5µM*	15
Cc1cc(N2CCN(C)CC2)nc(-c2ccccc2O)n1	-2	/	/	0%	?	11
COc1ccc(Cc2nc(-c3cccs3)no2)cc1	33*	/	/	19%	10%	70*
CNC(=O)c1[nH]cnc1C(=O)Nc1cccc(OC)c1	15	3%	-25%	-8%	-11%	31
CC(C)(C)SCCNC(=O)c1ccc(Cl)c(S(=O)(=O)N2CCOCC2)c1	/	?	-16%	?	?	/
CC(C)CN1C(=O)c2ccc(NC(=O)c3ccco3)cc2C1=O	49*	?	27%	61%	1%	61*
SMILES	Cycloheximide cs	Marburg entry inh	LASV entry inh	FMDV antiviral	HCV inhibitor	Shiga toxin inh
O=C(Sc1cccc2cccnc12)c1ccc(F)cc1	10	/	/	/	/	28
CN(C)C(=O)Nc1ccccc1CC[N+](=O)[O-]	7	20%[46.1 µM]	-20%	5%	10%	-2
OC(COC(c1ccc(Cl)cc1)c1ccc(Cl)cc1)CN1CCN(c2ccccn2)CC1 (stereo unspecified)	-5	?	?	?	8.9µM*	-3
O=S(=O)(/N=C(/Nc1cc(N2CCOCC2)ncn1)c1ccc(F)cc1)c1ccccc1	-1	19%	14%	-25%	36%	-6
Cc1cc(C(=O)COc2ccc3ccc(=O)oc3c2)c(C)n1C	4	-12%[46.1 µM]	-25%	-3%	-10%	10
COc1ccc(C)cc1NC(=O)Cn1c(=O)ccc2cc(S(=O)(=O)N3CCCC3)ccc21	/	/	8%[46.1 µM]	-15%	/	/
O=C(NCCc1c[nH]c2ccccc12)C(=O)NCC1OCCN1S(=O)(=O)c1cc(F)ccc1F (stereo unspecified)	-6	/	/	?	-27%	3
COc1ccc(S(=O)(=O)N2CCOCC2)cc1NC(=O)c1ccccc1-c1ccc(C(F)(F)F)cc1	4	?	6.3µM*	16%	-13%	14
Cc1nc2sc3c(c2c(=O)n1/N=C/c1ccco1)CCCC3	16	-8%	5%	/	?	-20
CC1CCCCN1C(=O)CSc1nc(N)nc(N)n1 (stereo unspecified)	/	19%	-3%[46.1 µM]	-6%	14%	/
CC(CN1CCN(C)CC1)OC(=O)c1ccccc1 (stereo unspecified)	-2	5%	6%	10%	9%	-3
CCS(=O)(=O)NCc1nnc2n1-c1ccc(Br)cc1C(c1ccccc1Cl)=NC2	/	/	/	-7%	14%	/
COc1cc(O)c(C(CC(=O)N2CCOCC2)c2ccc(N(C)C)cc2)c(OC)c1 (stereo unspecified)	-5	/	/	-12%	12%	-5
COc1ccc(S(=O)(=O)Nc2cccc3c2O[C@H](CN(C)Cc2ccccc2)[C@@H](C)CN([C@H](C)CO)C3=O)cc1	/	/	/	69%	8%	/
Cc1ccc(Nc2ncnc3c2nnn3Cc2ccccc2)cc1	23*	?	-18%	21%	?	49*
O=c1[nH]c(CSc2nc3ccccc3s2)nc2cc(Cl)ccc12	9	/	/	/	/	25
CNC(CC(=O)c1ccc([N+](=O)[O-])cc1)C(Cl)(Cl)Cl (stereo unspecified)	7	?	?	32µM*	9%	-2
CC(C)Oc1ccc(CNC(=O)C2CCN(Cc3cc4ccccc4n3Cc3ccccc3)CC2)cc1	/	/	-26%[46.1 µM]	-14%	/	/
O=C(CSc1nc2ncccc2[nH]1)Nc1c(F)cc(F)cc1Br	-3	/	/	-5%	9%	9
COc1ccc(O)c(C2=Nc3ccccc3N=C(c3ccccc3)C2)c1	42	?	16%	25µM*!	3%	87
CC(C)[C@H](NC(=O)C1CCN(S(=O)(=O)c2ccccc2)CC1)C(=O)NCc1ccco1	-3	0%[46.1 µM]	-2%[46.1 µM]	0%	12%	-8
CC(CCc1ccccc1)NC(=O)c1cc2sccc2n1C (stereo unspecified)	21*	-14%	4%	-15%	?	37
C/C(CC(=O)NC12CC3CC(CC(C3)C1)C2)=N\NC(=O)c1ccc(C)cc1	10*	?	8%	-9%	12%	18*
